# Where “and” joins values, the source holds several entries; their conditions need not be identical. Equal values may be shown once. Results filed as inconclusive are left out. Calls of active or inactive are those of the source. Unless noted, no rule for the calls is given here.
# How the values were obtained:
# [1] = qHTS for small molecule inhibitors of Yes1 kinase: Counter Assay (AID 686950; active = well fitted curve in the direction sought with a large enough effect; an effect the other way counts as inactive or inconclusive;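 also: no kinase present so only ADP-Glo detection of a fixed ADP amount is tested; luminescence from ADP-Glo reporting ADP in a fixed ATP and ADP mixture; 0% = DMSO wells with ATP plus ADP and -100% = ATP-only wells without ADP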)
# In short: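 Enzyme-free detection counter-screen: compounds preincubated 20 min in buffer, then 0.08 mM ATP plus 0.02 mM ADP added for 60 min at room temperature; ADP-Glo luminescence. Buffer 50 mM Tris pH 7.5, 10 mM MgCl2, 150 mM NaCl; normalized to ATP+ADP and ATP-only controls.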
# [2] = biological target: Arylsulfatase A (Homo sapiens) (UniProt P15289); experiment: qHTS screen for enhancers of Arylsulfatase A (ASA1): LOPAC Validation Assay (AID 720538; active = well fitted curve in the direction sought with a large enough effect; an effect the other way counts as inactive or inconclusive)
# Sequence of Arylsulfatase A (Homo sapiens) (P15289 whole entry, looked up): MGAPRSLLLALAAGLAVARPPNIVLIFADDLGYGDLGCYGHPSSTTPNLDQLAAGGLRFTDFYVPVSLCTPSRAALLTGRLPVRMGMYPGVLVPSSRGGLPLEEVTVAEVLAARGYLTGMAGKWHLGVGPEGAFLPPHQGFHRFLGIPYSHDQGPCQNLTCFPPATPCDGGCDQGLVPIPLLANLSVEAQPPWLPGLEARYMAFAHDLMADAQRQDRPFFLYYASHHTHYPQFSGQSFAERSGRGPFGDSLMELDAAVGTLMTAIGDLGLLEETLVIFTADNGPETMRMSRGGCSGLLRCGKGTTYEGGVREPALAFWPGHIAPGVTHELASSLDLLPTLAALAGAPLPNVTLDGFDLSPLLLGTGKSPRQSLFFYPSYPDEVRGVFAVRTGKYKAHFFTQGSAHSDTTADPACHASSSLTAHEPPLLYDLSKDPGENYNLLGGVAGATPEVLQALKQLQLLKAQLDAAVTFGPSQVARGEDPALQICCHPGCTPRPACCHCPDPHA
# In short: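 SV40-transformed skin fibroblasts from an MLD patient (ASA-I179S) were treated with compounds for 48h at 37 degree C, then lysed with 0.5mM pNCS final substrate for 14h at room temperature; NaOH stop, fluorescence read (Ex=525 nm; Em=598 nm).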
# [3] = qHTS for compounds that reverse cellular toxicity of Amyloid beta (A-beta) peptide in yeast: LOPAC Validation Assay (AID 720559; active = well fitted curve in the direction sought with a large enough effect; an effect the other way counts as inactive or inconclusive;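 also: plate controls were DMSO for no effect and equimolar ferric chloride plus clioquinol rescue for full effect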)
# In short: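 Yeast cells expressing toxic A-beta were combined with pinned compounds in growth medium and incubated 48 hr at 30 C. Growth was read as absorbance at 600 nm and normalized to DMSO and to an equimolar FeCl3/clioquinol positive control.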
# [4] = qHTS for Activators of Parkin Expression: LOPAC Validation Assay (FLuc Reporter) (AID 720573; active = well fitted curve in the direction sought with a large enough effect; an effect the other way counts as inactive or inconclusive;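 also: 0% = DMSO and 100% = positive control compounds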)
# In short: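 Neuronal cell line stably carrying FLuc/NLuc coincidence reporter under Parkin promoter; cells plated 24 h, then compounds added in 7-point dose response for 24 h at 37 C. FLuc luminescence read; normalized to DMSO and positive control (100%).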
# [5] = biological target: T1, Hexokinase-4 (Homo sapiens) + Glucokinase regulatory protein (Homo sapiens) (UniProt P35557+Q14397); experiment: qHTS assay for inhibitors of recombinant human GCK-GKRP interaction: Diaphorase-coupled assay (AID 743205; active = well fitted curve in the direction sought with a large enough effect; an effect the other way counts as inactive or inconclusive)
# T1 sequence (P35557 whole entry, looked up): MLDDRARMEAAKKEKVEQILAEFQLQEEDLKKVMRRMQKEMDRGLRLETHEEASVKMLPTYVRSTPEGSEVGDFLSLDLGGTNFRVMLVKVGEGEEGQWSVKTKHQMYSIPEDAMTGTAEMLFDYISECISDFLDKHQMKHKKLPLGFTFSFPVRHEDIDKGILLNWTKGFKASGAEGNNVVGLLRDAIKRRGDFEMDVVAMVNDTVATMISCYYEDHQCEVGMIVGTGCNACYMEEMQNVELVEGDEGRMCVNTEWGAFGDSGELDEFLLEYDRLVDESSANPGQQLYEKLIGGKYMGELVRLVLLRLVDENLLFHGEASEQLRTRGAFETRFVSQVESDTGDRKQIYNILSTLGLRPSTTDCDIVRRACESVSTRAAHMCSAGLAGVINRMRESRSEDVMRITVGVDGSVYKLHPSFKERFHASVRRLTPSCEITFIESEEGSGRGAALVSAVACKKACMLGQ
# T1 sequence (Q14397 whole entry, looked up): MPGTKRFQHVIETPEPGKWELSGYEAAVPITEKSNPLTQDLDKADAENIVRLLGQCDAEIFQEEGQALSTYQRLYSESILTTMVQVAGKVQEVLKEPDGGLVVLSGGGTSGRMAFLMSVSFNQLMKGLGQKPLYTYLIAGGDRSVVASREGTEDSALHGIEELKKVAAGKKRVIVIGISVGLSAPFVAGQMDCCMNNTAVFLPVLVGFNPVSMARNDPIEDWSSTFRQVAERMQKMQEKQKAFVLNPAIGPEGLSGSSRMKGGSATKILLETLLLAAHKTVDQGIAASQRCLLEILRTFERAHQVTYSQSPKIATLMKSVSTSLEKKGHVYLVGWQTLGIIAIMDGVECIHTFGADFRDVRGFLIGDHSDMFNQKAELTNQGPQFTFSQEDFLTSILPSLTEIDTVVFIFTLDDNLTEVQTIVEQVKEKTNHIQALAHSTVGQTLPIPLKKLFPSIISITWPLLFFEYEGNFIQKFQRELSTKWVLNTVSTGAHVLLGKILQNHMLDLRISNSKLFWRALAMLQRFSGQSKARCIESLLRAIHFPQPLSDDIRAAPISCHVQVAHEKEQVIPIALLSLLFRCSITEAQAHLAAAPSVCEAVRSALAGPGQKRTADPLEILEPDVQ
# In short: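 GST-GCK (10 nM) with FLAG-GKRP (10 nM), 5 mM glucose and 0.4 mM ATP in pH 7.6 Hepes; compounds preincubated 20 min with substrate. G6PDH/diaphorase coupling converts resazurin to resorufin, read kinetically (ex 525/em 590 nm) for 30 min.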
# [6] = biological target: T1, Hexokinase-4 (Homo sapiens) + Glucokinase regulatory protein (Homo sapiens); experiment: qHTS assay for inhibitors of recombinant human GCK-GKRP interaction: HTRF assay (AID 743207; active = well fitted curve in the direction sought with a large enough effect; an effect the other way counts as inactive or inconclusive;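 also: 0% = DMSO with GCK present and -100% = DMSO wells lacking GCK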)
# In short: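 GST-GCK and FLAG-GKRP (5 nM each) were combined with 2 uM S6P in pH 7.1 Hepes/MgCl2/KCl/DTT buffer, then compound and anti-FLAG XL665/anti-GST K antibodies were added. After 60 min at room temperature, HTRF 665/615 nm emission was read.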
# [7] = qHTS Assay for Identifying Gametocytocidal Compounds (AID 743244; active = well fitted curve in the direction sought with a large enough effect; an effect the other way counts as inactive or inconclusive; also: potency is read from the fitted curve at half-maximal effect;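 as to max response: % is scaled to controls: 0 for no effect and ±100 for the full control effect; actives lower the fluorescent signal which means gametocytes are killed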); conditions: P. falciparum 3D7 stage III-V gametocytes, alamarBlue, 72 h; max response: stronger effect = lower value
# In short: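 Stage III-V P. falciparum 3D7 gametocytes, 20,000 per well, were exposed to compounds for 72 h at 37C, 5% CO2. AlamarBlue was then added for 24 h and viability was read as fluorescence at Ex 525/Em 598 nm.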
# [8] = qHTS profiling of the MIPE4 collection as inhibitors of Plasmodium falciparum (3D7) proliferation (AID 743344);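 also: scaled between DMSO vehicle wells and 0.29 µM artemisinin as full inhibition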; conditions: P. falciparum 3D7 in erythrocytes, SYBR Green DNA fluorescence, 72 h; at 28.5 µM (top of the series) unless noted
# In short: (§1)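 Erythrocytes infected with P. falciparum (0.3% parasitemia, 2.5% hematocrit) incubated with compounds 72 h at 37 C, 5% CO2. Lysis with saponin/Triton buffer containing SYBR Green I, overnight at room temperature in the dark; DNA fluorescence (485/535 nm) normalised to 0.29 uM artemisinin and DMSO.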
# [9] = qHTS profiling of the MIPE4 collection as inhibitors of Plasmodium falciparum (DD2) proliferation (AID 743345); conditions: P. falciparum Dd2 in erythrocytes, SYBR Green DNA, 72 h; at 28.5 µM (top of the series) unless noted
# In short: as §1
# [10] = qHTS profiling of the MIPE4 collection as inhibitors of Plasmodium falciparum (DD2) proliferation (Rep 2) (AID 743346); conditions: P. falciparum Dd2 in erythrocytes, SYBR Green DNA, 72 h; at 28.5 µM (top of the series) unless noted
# In short: as §1
# [11] = qHTS profiling of the MIPE4 collection as inhibitors of Plasmodium falciparum (HB3) proliferation (AID 743347);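 also: plate controls were DMSO vehicle wells for no effect and artemisinin wells for full effect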; conditions: P. falciparum HB3 in erythrocytes, SYBR Green DNA, 72 h; at 28.5 µM (top of the series) unless noted
# In short: as §1
# [12] = High-throughput drug toxicity screening in the BPDCN cell line Gen2.2 (AID 1224824); conditions: Gen2.2 BPDCN cells; at 45.8 µM (top of the series) unless noted;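 also: cells exposed to compounds for 48 h before reading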
# In short: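 Gen2.2 cells (500/well) in phenol red-free RPMI with 10% FBS were exposed to compounds for 48 h at 37 °C, 5% CO2. Viability was read by CellTiter-Glo luminescence and normalized to DMSO (100%) and 9.2 uM bortezomib (0%).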
# [13] = qHTS profiling for inhibitors of Plasmodium falciparum (3D7) proliferation (AID 743322);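 also: infected erythrocytes exposed to compound for 72 h before lysis; 100% = DMSO vehicle wells and 0% = 0.29 µM artemisinin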; conditions: P. falciparum 3D7 proliferation; at 28.7 µM (top of the series) unless noted
# In short: as §1
# [14] = qHTS profiling for inhibitors of Plasmodium falciparum (HB3) proliferation (AID 743324; active = well fitted curve in the direction sought with a large enough effect; an effect the other way counts as inactive or inconclusive;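 also: 100% = DMSO vehicle wells and 0% = artemisinin-treated control wells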); conditions: Plasmodium falciparum HB3 blood-stage proliferation; at 28.7 µM (top of the series) unless noted
# In short: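 P. falciparum HB3 grown in erythrocytes (0.3% parasitemia, 2.5% hematocrit final) with compound for 72 h at 37 C, 5% CO2. Parasite DNA detected by SYBR Green after saponin/triton lysis overnight; normalized to 0.29 uM artemisinin and DMSO.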
# [15] = qHTS assay for small molecule agonists of the antioxidant response element (ARE) signaling pathway measured by Nrf2-dependant transcriptional activity - cell viability counter screen (AID 720653; active = well fitted curve in the direction sought with a large enough effect in the repeat runs; an effect the other way counts as inactive or inconclusive; also: % is scaled to controls: 0 for no effect and ±100 for the full control effect); conditions: ARE-bla HepG2 viability, CellTiter-Glo ATP luminescence, 16 h; max response: stronger effect = lower value
# In short: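 ARE-bla HepG2 cells treated with compounds for 16 h at 37C; this counter screen measures viability as intracellular ATP by CellTiter-Glo luminescence after 30 min at room temperature.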
# [16] = qHTS assay for cell viability of HEK293 cells (AID 743288; active = well fitted curve in the direction sought with a large enough effect; an effect the other way counts as inactive or inconclusive; also: % is scaled to controls: 0 for no effect and ±100 for the full control effect; nearly all actives have a fitted effect of over 50% in size); conditions: ATP luminescence (CellTiter-Glo), 18 h; max response: stronger effect = lower value
# In short: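 Parental HEK293 cells were seeded at 2,000 cells/well, rested at least 5 h at 37 C, then exposed to compounds in DMSO for 18 h at 37 C. Viability was read as ATP-dependent luciferase luminescence after 30 min at room temperature.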
# [17] = qHTS assay for cell viability of the p53RE-bla HCT-116 cell line (AID 743292; active = well fitted curve in the direction sought with a large enough effect; an effect the other way counts as inactive or inconclusive; also: % is scaled to controls: 0 for no effect and ±100 for the full control effect; nearly all actives have a fitted effect of over 55% in size)
# In short: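 CellSensor p53RE-bla HCT-116 cells (4,000/well) pre-incubated 5 h at 37 C, then exposed to compounds in DMSO for 16 h at 37 C. Viability read as ATP content by CellTiter-Glo luminescence after 30 min at room temperature.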
# [18] = qHTS assay for small molecule agonists of the antioxidant response element (ARE) signaling pathway measured by Nrf2-dependant transcriptional activity (AID 720636; active = well fitted curve in the direction sought with a large enough effect in the repeat runs; an effect the other way counts as inactive or inconclusive; also: % of control where 0% means no effect)
# In short: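 ARE-luc HepG2 cells carrying an Nrf2-responsive luciferase reporter, in medium with 1% dialyzed FBS, exposed to compound for 16 hr at 37 C, 5% CO2. Luminescence read 30 min after ONE-Glo addition.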
# [19] = qHTS assay for small molecule antagonists of the retinoid-related orphan receptor gamma (ROR-gamma) signaling pathway - cell viability counter screen (AID 720652; active = well fitted curve in the direction sought with a large enough effect in the repeat runs; an effect the other way counts as inactive or inconclusive;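 also: compound exposure lasted 16 hr before ATP read; % is scaled to controls: 0 for no effect and ±100 for the full control effect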)
# In short: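 Luminescence from CellTiter-Glo after 30 min at room temperature reported cellular ATP as the cytotoxicity measure. Cells were the CHO reporter line with doxycycline-induced ROR-gamma expression, exposed to compound for 16 hr at 37 C.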
smiles,measurement,setting,value
Oc1ccc(-c2nc(-c3ccc(F)cc3)c(-c3ccncc3)[nH]2)cc1,outcome,[1],inactive
same,Potency,[2],inactive
same,outcome,[3],inactive
same,Potency,[4],inactive
same,outcome,[5],inactive
same,outcome,[6],inactive
same,max response,[7],19.1% (inactive)
same,"parasite growth, % of DMSO control",[8],37%
same,"parasite growth remaining, % of DMSO control (lower = more inhibition)",[9],79.6%
same,"parasite growth, % of control (lower = inhibition)",[10],35.5%
same,"growth, % of control",[11],24.5%
same,"cell viability, % of control (lower = more cytotoxic)",[12],136%
O=c1cc(N2CCOCC2)oc2c(-c3ccccc3)cccc12,Potency,[2],inactive
same,outcome,[3],inactive
same,outcome,[5],inactive
same,outcome,[6],inactive
same,max response,[7],3.56% (inactive)
same,remaining parasite growth % (stronger effect = lower value),[13],105%
same,"parasite growth, % of DMSO control",[8],51.9%
same,"parasite growth remaining, % of DMSO control (lower = more inhibition)",[9],96%
same,"growth, % of control",[11],36.7%
same,"cell viability, % of control (lower = more cytotoxic)",[12],13.3%
Cc1cc2c(s1)Nc1ccccc1N=C2N1CCN(C)CC1,max response,[7],2.02% (inactive)
same,"cell viability, % of control (lower = more cytotoxic)",[12],199%
CN(C)c1ccc(O)c2c1C[C@H]1C[C@H]3[C@H](N(C)C)C(=O)C(C(N)=O)=C(O)[C@@]3(O)C(=O)C1=C2O,max response,[7],-5.16% (inactive) and -5.04% (inactive)
same,"parasite growth, % of DMSO control",[8],6.29%
same,"parasite growth remaining, % of DMSO control (lower = more inhibition)",[9],9.85%
same,"parasite growth, % of control (lower = inhibition)",[10],6.85%
same,"growth, % of control",[11],6.27%
same,"cell viability, % of control (lower = more cytotoxic)",[12],77.4%
C=CCc1cc(OC)c(O)c(C(=O)NCCO)c1,max response,[7],-5.25% (inactive)
same,"cell viability, % of control (lower = more cytotoxic)",[12],134%
Cc1cccc(C)c1OCC(=O)N[C@@H](Cc1ccccc1)[C@@H](O)C[C@H](Cc1ccccc1)NC(=O)[C@H](C(C)C)N1CCCNC1=O,Potency,[7],11.2 µM (active) and 6.62 µM (active)
same,remaining parasite growth % (stronger effect = lower value),[13],-1.44%
same,"remaining proliferation (% of control), lower = more inhibition",[14],0.361%
same,"parasite growth, % of DMSO control",[8],6.88%
same,"parasite growth remaining, % of DMSO control (lower = more inhibition)",[9],8.67%
same,"parasite growth, % of control (lower = inhibition)",[10],16.3%
same,"growth, % of control",[11],3.91%
same,"cell viability, % of control (lower = more cytotoxic)",[12],28%
COc1c2occc2cc2ccc(=O)oc12,max response,[15],-6.22% (inactive) and 0.264% (inactive)
same,max response,[7],12.3% (inactive)
same,max response,[16],1.56% (inactive) and -7.55% (inactive)
same,Potency,[17],inactive
same,"cell viability, % of control (lower = more cytotoxic)",[12],109%
CCCc1cc(=O)[nH]c(=S)[nH]1,Potency,[18],inactive
same,outcome,[19],inactive
same,max response,[15],-7.93% (inactive) and 7.26% (inactive)
same,max response,[7],1.36% (inactive)
same,max response,[16],-1.41% (inactive) and 0.952% (inactive)
same,Potency,[17],inactive
same,"parasite growth, % of DMSO control",[8],95.4%
same,"parasite growth remaining, % of DMSO control (lower = more inhibition)",[9],93.3%
same,"parasite growth, % of control (lower = inhibition)",[10],78.2%
same,"growth, % of control",[11],103%
same,"cell viability, % of control (lower = more cytotoxic)",[12],62.4%
CN1C(C(=O)Nc2ccccn2)=C(O)c2sccc2S1(=O)=O,max response,[7],15.1% (inactive)
same,"cell viability, % of control (lower = more cytotoxic)",[12],40.6%
CCOC(=O)C1=C[C@@H](OC(CC)CC)[C@H](NC(C)=O)[C@@H](N)C1,max response,[7],-3.59% (inactive)
same,"cell viability, % of control (lower = more cytotoxic)",[12],152%
N[C@@H](Cc1cc(I)c(Oc2cc(I)c(O)c(I)c2)c(I)c1)C(=O)O,max response,[15],-2.98% (inactive)
same,max response,[7],2.42% (inactive)
same,max response,[16],-6.73% (inactive)
same,Potency,[17],inactive
same,"parasite growth, % of DMSO control",[8],89.8%
same,"parasite growth remaining, % of DMSO control (lower = more inhibition)",[9],89.9%
same,"growth, % of control",[11],75.1%
same,"cell viability, % of control (lower = more cytotoxic)",[12],163%
CC(=O)NC[C@H]1CN(c2ccc(N3CCOCC3)c(F)c2)C(=O)O1,max response,[7],1.95% (inactive)
same,"parasite growth, % of DMSO control",[8],65.6%
same,"parasite growth remaining, % of DMSO control (lower = more inhibition)",[9],87.8%
same,"parasite growth, % of control (lower = inhibition)",[10],51.6%
same,"growth, % of control",[11],94.8%
same,"cell viability, % of control (lower = more cytotoxic)",[12],81.5%
c1ccc2[nH]c(-c3cscn3)nc2c1,outcome,[19],inactive
same,max response,[15],-11.8% (inactive) and -19.5% (inactive)
same,max response,[7],16.1% (inactive)
same,max response,[16],-17.6% (inactive) and -12.7% (inactive)
same,Potency,[17],inactive
same,"parasite growth, % of DMSO control",[8],11.2%
same,"parasite growth remaining, % of DMSO control (lower = more inhibition)",[9],87.1%
same,"parasite growth, % of control (lower = inhibition)",[10],33.5%
same,"growth, % of control",[11],9.5%
same,"cell viability, % of control (lower = more cytotoxic)",[12],245%

# — PubChem BioAssay (NCATS)
